CYP2C9 inhib: inhibitors of human CYP2C9; P11712; CYP2C9 Supersomes, luciferin-H conversion, luminescence; inhibition, % at 5 µM; actives 20% (n = 96,000); AID 777;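 active means blocking of liver enzyme CYP2C9 beyond about 50% at 5 µM, limit read from the data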
Target sequence (P11712 whole entry, looked up): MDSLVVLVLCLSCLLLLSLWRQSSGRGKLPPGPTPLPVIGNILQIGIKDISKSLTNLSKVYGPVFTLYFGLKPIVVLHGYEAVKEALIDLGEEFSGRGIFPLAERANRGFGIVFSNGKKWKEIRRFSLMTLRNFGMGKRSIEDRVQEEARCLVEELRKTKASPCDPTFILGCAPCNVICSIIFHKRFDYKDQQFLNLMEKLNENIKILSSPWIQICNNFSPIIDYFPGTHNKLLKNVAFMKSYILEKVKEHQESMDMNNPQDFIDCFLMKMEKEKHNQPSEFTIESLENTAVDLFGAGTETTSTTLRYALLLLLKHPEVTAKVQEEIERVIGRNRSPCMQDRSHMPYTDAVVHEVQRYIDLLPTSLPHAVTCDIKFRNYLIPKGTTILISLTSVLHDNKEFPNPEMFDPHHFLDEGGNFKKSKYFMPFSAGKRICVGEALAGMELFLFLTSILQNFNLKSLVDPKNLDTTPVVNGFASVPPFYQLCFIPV
Cav3 T inh: human Cav3.2 channel inhibition, primary screen | O95180 | Cav3.2-expressing cells, Fluo-4 calcium fluorescence FDSS; stronger effect = lower value | B-score at 10 µM | actives 4% (n = 100,000);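 active means single-dose well whose peak fluorescence ratio is a statistical outlier from its plate by either plate-standardised score or position-corrected B-score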
CYP2C19 activ: increases human CYP2C19 enzyme activity | P33261 | recombinant CYP2C19, luciferin-H EGE luminescence; stronger effect = higher value; 0 = fully inhibited enzyme, 1 = untreated enzyme | activation factor at 5 µM | 96,000 tested, under 10 active;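 active means activation factor of at least 2 at 5 µM in the primary screen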;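 further: 0 = wells with 2.5 mM tranylcypromine and 1 = vehicle-only wells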
CYP2C9 activ: CYP2C9 (human) activation | P11712 | recombinant CYP2C9, luciferin-H conversion, luminescence; stronger effect = higher value; factor 1 = untreated enzyme, 0 = blocked | activation factor at 5 µM | actives 1.4% (n = 96,000);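 active means activation factor of 2 or more for CYP2C9 at a 5 µM dose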;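 further: 0 = sulfaphenazole-blocked wells and 1 = vehicle-only wells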
CYP2C19 inhib: human CYP2C19 inhibition. actives 21% (n = 96,000). CYP2C19 Supersomes, luciferin-H EGE luminescence, 30 min. P33261. inhibition, % at 5 µM;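 active means CYP2C19 inhibition above a set limit at 5 µM in the primary screen, cut at about 50% in these data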;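 further: plate controls were negative control wells for no effect and 2.5 mM tranylcypromine positive control for full effect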
* hit, by the source's call; . = no result shown. Hits are enriched below; roughly 27% of the tested compounds scored in any of these assays.

SMILES	CYP2C9 inhib	Cav3 T inh	CYP2C19 activ	CYP2C9 activ	CYP2C19 inhib
C=CCn1c(SCC(=O)OCC)nc2cc(C(=O)NCc3ccco3)ccc2c1=O	54*	.	0.8	0.5	23
COCCN(C(=O)CCCC(=O)Nc1ccccn1)C(C(=O)NC1CCCCC1)c1ccc(C)cc1 (stereo unspecified)	56*	-1.9	0.4	0.4	64*
COC(=O)c1cn(NC(=O)c2cccnc2)c(=O)c2ccccc12	7	-0.58	1.1	0.9	-8
CN1CC(=O)N/C1=N\C(=O)Nc1ccc2c(c1)N(C)C(=O)CS2	33	-0.77	0.9	0.7	6
c1ccc(Cc2cc(-c3ccccc3)on2)cc1	.	-2	.	.	.
CCOC(=O)c1[nH]c(COC(=O)C2CC(=O)N(Cc3ccccc3)C2)c(C(=O)OCC)c1C (stereo unspecified)	60*	-3.4	0.6	0.4	39
O=C(NCc1cc(C(F)(F)F)cc(C(F)(F)F)c1)C12CN(Cc3ccccc3)CC1C(c1cccc([N+](=O)[O-])c1)=NO2 (stereo unspecified)	36	-2.1	0.7	0.6	26
O=C(O)c1nc(N2CCCC2)ncc1Cl	6	0.22	1	0.9	1
Cc1ccc(NC(=O)c2cc(S(=O)(=O)N3CCCCC3)cs2)cc1	68*	-4.8*	0.8	0.3	19
Brc1ccccc1-n1nnc(-c2nccs2)n1	.	0.43	.	.	.
O=C(NCC(=O)N(Cc1cccs1)C(C(=O)NC1CCCC1)c1cccnc1)c1ccco1 (stereo unspecified)	.	-1.6	.	.	.
CC(=O)c1ccc(OCC(O)CN2CCN(CCO)CC2)cc1 (stereo unspecified)	23	1	1.1	0.8	-6
CCCCOc1ccc(C(=O)NCc2ccccn2)cc1	11	0.068	1	0.9	0
CCO[C@H]1OC(C(=O)O)=C[C@@H](c2ccc(C(F)(F)F)cc2)[C@@H]1CCCO	.	0.0073	.	.	.
Cc1scc(C(=O)NCc2ccco2)c1-c1ccccc1	46	-0.24	0.4	0.5	61*
c1ccc(Cc2nnc3sc(-c4cccnc4)nn23)cc1	64*	1.4	0	0.4	98*
COc1ccc(C(=O)N[C@H]2COC(C)(C)O[C@H]2c2ccccc2)cc1	-3	0.73	1	1	-1
CN1CCN(C2=C(Cl)C(=O)N(c3ccc(Cl)cc3)C2=O)CC1	56*	-0.32	0.1	0.4	88*
COc1ccc(NC(=O)CSc2nnc(-c3ccco3)n2C)cc1	93*	0.77	0.1	0.1	92*
CON(c1nc(Cl)nc(N(C)C)n1)S(=O)(=O)c1ccccc1Cl	-24	3.4	0.3	1.2	69*
C/C(CCc1ccc2c(c1)OCO2)=N\N=C(/N)SC1CC(=O)N(c2ccccc2F)C1=O (stereo unspecified)	74*	-5.9*	0.8	0.3	21
COc1cc(S(=O)(=O)Nc2cccc(C(=O)O)c2)c(OC)cc1Cl	-10	0.29	1.1	1.1	-10
CCOC(=O)C1=C(Nc2ccc(Br)cc2)CC(C)(O)C(C(=O)OCC)C1c1ccccc1 (stereo unspecified)	-11	0.48	1.1	1.1	-10
COc1cccc(C2NC(=O)NC(C)=C2C(=O)Nc2cccc(C)c2C)c1 (stereo unspecified)	2	-0.36	0.9	1	12
CC(C(=O)NC1CCCc2ccccc21)N1CCN(Cc2ccc3c(c2)OCO3)CC1 (stereo unspecified)	0	0.18	0.9	1	10
SMILES	CYP2C9 inhib	Cav3 T inh	CYP2C19 activ	CYP2C9 activ	CYP2C19 inhib
CCCN(C(=O)c1cccs1)c1nnc(-c2ccncc2)s1	55*	0.52	0	0.5	99*
CCCc1nc2ccccc2c(=O)n1/N=C/c1c(C)[nH]n(-c2ccc(C)cc2)c1=O	67*	-3.8*	0.9	0.3	12
Cc1cccc(CSc2ncnc3nc[nH]c23)c1	45	.	0.3	0.5	72*
CCOC(=O)Cc1cnc(NC(=O)c2ccccc2)s1	84*	1.3	0.1	0.2	94*
CCOc1ccc(CNn2nnnc2N)cc1	2	0.89	1	1	4
CC(C)CC(=O)Nc1ccccc1-c1nnn(CC(=O)N2CCOCC2)n1	21	1.9	1	0.8	3
COc1ccc(N2CCN(C(=O)c3ccncc3)CC2)cc1	39	-3	0.2	0.6	79*
COc1ccc(OC)c(NC(=S)NCc2ccco2)c1	.	0.29	.	.	.
O=C(c1cc(N2CCCCC2)nc2ccccc12)N1CCOCC1	9	-0.02	1	0.9	0
CCc1ccc2oc(-c3cc(N)cc(C)c3O)nc2c1	94*	-0.49	0	0.1	95*
Cc1cccc(NC(=O)C2NC(=O)CC2c2ccccc2)c1C (stereo unspecified)	16	-0.047	0.4	0.8	58*
CCCN1C(=O)C(O)(CC(=O)c2cccc(OC)c2)c2ccccc21 (stereo unspecified)	41	-0.085	0.1	0.6	87*
CN(Cc1ccccc1)S(=O)(=O)c1cccc2cccnc12	-203	-1.2	0.2	3*	80*
Cc1cc(C)c(C(=O)CSC2=NC(N)=C(C#N)C3(CCCCC3)C2C(N)=O)cc1C (stereo unspecified)	7	-1.4	0.6	0.9	41
Cc1cc2ncn(C(=O)N3CCOCC3)c2cc1C	-5	-1.1	1	1	-3
CC(C)(C)C(=O)/C=C/Nc1ccccc1O	-2	-0.89	1	1	0
CCCN1C(=O)C(O)(CC(=O)c2ccc3c(c2)OCCO3)c2ccccc21 (stereo unspecified)	44	0.47	0.2	0.6	76*
CC(C)OP(=O)(c1ccc(N(C)C)cc1)C(O)c1ccncc1 (stereo unspecified)	27	0.025	0.9	0.7	9
C=CCNc1nc(SC)nc2ccsc12	-129	0.64	0.9	2.3*	12
Cc1nc2nc(SCC(N)=O)[nH]c2cc1Br	9	.	1	0.9	4
NC(=O)/C(=N\OC(=O)c1ccco1)c1nc(-c2ccc(Br)cc2)cs1	7	-0.8	1	0.9	-2
COc1ccc(OCCCCOc2ccccc2Cl)cc1	-13	0.42	1.1	1.1	-13
CC#CCN1c2ccccc2[C@]23C[C@@H](C(=O)OC)N=C2NC(C(=O)OC)=C(C(=O)OC)[C@H]13	.	1.8	.	.	.
Cc1ccc(/C=C/C(=O)O)cc1S(=O)(=O)NCCO	-13	0.43	0.6	1.1	42
O=C(CN1CCN(c2ccc(F)cc2)CC1)N1CCOCC1	17	0.75	0.7	0.8	28
O=C(c1cc(-c2ccccc2)nc2ccccc12)N1CCN(c2ccccn2)CC1	52*	-3.1	0.6	0.5	37
Cc1ccc(Nc2nnns2)cc1C	34	1.5	0.6	0.7	40
CS/C(=N\S(=O)(=O)c1ccc(N)cc1)NS(=O)(=O)c1cccs1	42	0.026	0.9	0.6	9
C=CCCCN(Cc1ccccc1)S(=O)(=O)c1ccccc1Br	.	-3.7*	.	.	.
